# PubChem BioAssay (Tox21)
# Inconclusive results are not listed. A call without a number means that no potency is given here. A number with no mark means an inactive call. Activity calls are given as the source filed them. Calls follow the shape of the dose curve; as a rule, active = well fitted curve in the direction sought with a large enough effect in the repeat runs; inconclusive = weak or mixed curves; inactive = no such curve, though single readings can be large; an effect the other way counts as inactive or inconclusive.
# Legend:
# [1] = qHTS assay to identify small molecule agonists of the RXR signaling pathway - cell viability counter screen (AID 1159529);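 also: HEK 293T cells carrying an RXR-alpha UAS beta-lactamase reporter; series mostly up to about 77 µM; nearly all actives have a fitted effect of over 50% in size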
# Procedure, shortened: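 In this parallel viability measure, GeneBLAzer RXR-alpha HEK 293T cells (2% charcoal-stripped FBS) were given a 5 hr preincubation, treated with compounds 16 hr at 37 C, and read by CellTiter-Glo luminescence.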
# [2] = qHTS assay to identify small molecule antagonists of the retinoid acid receptor (RAR) signaling pathway - cell viability counter screen (AID 1159551); also: nearly all actives have a fitted effect of over 35% in size
# Procedure, shortened: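 Measured by luminescent ATP detection, viability reflects C3RL4 cells treated 6 h at 37 C with test chemicals in the presence of 1 uM (final) retinol.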
# [3] = qHTS assay to identify small molecule antagonists of the retinoic acid receptor (RAR) signaling pathway (AID 1159552; also: nearly all actives have a fitted effect of over 50% in size)
# Procedure, shortened: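 C3RL4 RARE-luc cells, overnight plating; retinol 1 uM final added right after compound; 6 hr 37 C; luciferase read at 30 min RT.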
# [4] = qHTS assay to identify small molecule agonists of the retinoic acid receptor (RAR) signaling pathway (AID 1159553)
# Procedure, shortened: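 6 hr compound exposure (DMSO vehicle) of overnight-plated C3RL4 RARE-luc cells at 37 C; luminescence quantified after 30 min RT with luciferase reagent.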
# [5] = qHTS assay to identify small molecule antagonists of the estrogen related receptor (ERR) signaling pathway from Tox21 library - cell viability counter screen (AID 1224834); also: nearly all actives have a fitted effect of over 30% in size
# Procedure, shortened: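 Seeded ERR cells were rested 6 h at 37 C/5% CO2 before compounds, positive and negative controls or DMSO were added. Incubation continued for 17.5 h, and viability was then quantified by CellTiter-Fluor fluorescence.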
# [6] = target: Luciferin 4-monooxygenase (Photinus pyralis) (UniProt P08659); assay: qHTS assay to identify small molecule inhibitors of firefly luciferase (AID 1224835); also: nearly all actives have a fitted effect of over 25% in size; also: potency is read from the fitted curve at half-maximal effect
# Luciferin 4-monooxygenase (Photinus pyralis), sequence (P08659 whole entry, looked up): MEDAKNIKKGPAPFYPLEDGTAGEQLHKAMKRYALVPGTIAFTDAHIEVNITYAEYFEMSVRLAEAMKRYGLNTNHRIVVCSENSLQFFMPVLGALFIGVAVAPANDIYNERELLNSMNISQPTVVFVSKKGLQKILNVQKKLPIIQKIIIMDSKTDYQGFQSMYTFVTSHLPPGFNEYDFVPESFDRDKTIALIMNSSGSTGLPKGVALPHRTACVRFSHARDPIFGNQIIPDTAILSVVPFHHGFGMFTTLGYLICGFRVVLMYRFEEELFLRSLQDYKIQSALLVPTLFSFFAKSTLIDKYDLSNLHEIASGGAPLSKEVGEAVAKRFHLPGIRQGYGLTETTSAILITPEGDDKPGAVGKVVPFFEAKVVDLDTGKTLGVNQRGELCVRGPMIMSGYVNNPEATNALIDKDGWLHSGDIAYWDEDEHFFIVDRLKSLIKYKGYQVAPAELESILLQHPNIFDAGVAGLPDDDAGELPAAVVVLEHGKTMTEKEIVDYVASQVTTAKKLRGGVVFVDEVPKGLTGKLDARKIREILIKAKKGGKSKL
# Procedure, shortened: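 Inhibition of purified Photinus luciferase is measured by luminescence. Substrate levels (D-luciferin, ATP) sit at their KM values. Each compound is tested in a concentration series.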
# [7] = qHTS assay to identify small molecule agonists of the constitutive androstane receptor (CAR) signaling pathway - cell viability counter screen (AID 1224836); also: series mostly up to about 92 µM; nearly all actives have a fitted effect of over 45% in size
# Procedure, shortened: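 Using CellTiter-Fluor, viability of HepG2 cells harbouring hCAR and CYP2B6-2.2kb was measured following 23 h incubation with a 15-concentration compound series plus PK11195 (0.75 uM final).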
# [8] = qHTS assay to identify small molecule antagonists of the constitutive androstane receptor (CAR) signaling pathway - cell viability counter screen (AID 1224837); also: series mostly up to about 92 µM; nearly all actives have a fitted effect of over 45% in size
# Procedure, shortened: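 To flag cytotoxic false antagonists, HepG2 hCAR/CYP2B6-2.2kb cells were treated 23 hr with 15-concentration compound series and 50 nM CITCO at 37 C/5% CO2; CellTiter-Fluor fluorescence was the measured end point.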
# [9] = target: Nuclear receptor subfamily 1 group I member 3 (Homo sapiens) (UniProt Q14994); assay: qHTS assay to identify small molecule antagonists of the constitutive androstane receptor (CAR) signaling pathway (AID 1224838);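 also: HepG2 cells stably expressing hCAR with CYP2B6 luciferase reporter stimulated by CITCO; nearly all actives have a fitted effect of over 40% in size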; also: potency is read from the fitted curve at half-maximal effect
# Nuclear receptor subfamily 1 group I member 3 (Homo sapiens), sequence (Q14994 whole entry, looked up): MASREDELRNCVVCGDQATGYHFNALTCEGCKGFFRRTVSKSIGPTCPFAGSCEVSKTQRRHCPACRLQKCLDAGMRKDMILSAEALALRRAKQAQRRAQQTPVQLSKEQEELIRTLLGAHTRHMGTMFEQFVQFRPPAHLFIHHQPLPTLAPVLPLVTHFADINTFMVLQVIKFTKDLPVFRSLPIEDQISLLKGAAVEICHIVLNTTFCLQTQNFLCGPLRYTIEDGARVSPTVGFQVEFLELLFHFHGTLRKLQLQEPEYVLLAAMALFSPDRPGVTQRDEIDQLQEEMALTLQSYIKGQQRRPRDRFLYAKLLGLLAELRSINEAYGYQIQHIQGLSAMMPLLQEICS
# Procedure, shortened: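 Human hepatoma HepG2 cells expressing hCAR and a CYP2B6 promoter (2.2 kb) luciferase construct; compound titration (15 points) with 50 nM CITCO final, 24 h at 37 C/5% CO2; luminescence via ONE-Glo after 30 min at room temperature.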
# [10] = target: Nuclear receptor subfamily 1 group I member 3 (Homo sapiens) (UniProt Q14994); assay: qHTS assay to identify small molecule agonists of the constitutive androstane receptor (CAR) signaling pathway (AID 1224839);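 also: HepG2 cells stably carrying human CAR and a CYP2B6 luciferase reporter; series mostly up to about 92 µM; nearly all actives have a fitted effect of over 15% in size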
# Procedure, shortened: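 Double-stable HepG2 cells (hCAR, CYP2B6-2.2kb) seeded 4 h before compound addition. Exposure 24 h with 0.75 uM PK11195 final. Luciferase detected by ONE-Glo.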
SMILES,outcome [1],outcome [2],outcome [3],Potency [4],outcome [5],Potency [6],outcome [7],outcome [8],Potency [9],Potency [10]
CCCC(=O)Nc1ccc(OCC(O)CNC(C)C)c(C(C)=O)c1 (stereo not drawn),inactive,inactive,inactive,inactive,inactive,inactive,inactive,inactive,inactive,inactive
NCC1(Cc2noc(=O)[nH]2)CCCCC1,inactive,inactive,inactive,inactive,inactive,inactive,inactive,inactive,inactive,–
OC1OCCOC1O (stereo not drawn),inactive,inactive,inactive,inactive,inactive,inactive,inactive,inactive,inactive,inactive
O=C(CCCCC(=O)Nc1c(I)cc(I)c(C(=O)O)c1I)Nc1c(I)cc(I)c(C(=O)O)c1I,inactive,inactive,inactive,inactive,inactive,inactive,inactive,inactive,inactive,–
CCN1CCCC1CN (stereo not drawn),inactive,inactive,inactive,inactive,inactive,inactive,inactive,inactive,inactive,inactive
CSc1cnccn1,inactive,inactive,inactive,inactive,inactive,inactive,inactive,inactive,inactive,inactive
CC(=O)OC1CCCCC1C(C)(C)C (stereo not drawn),inactive,inactive,inactive,inactive,inactive,inactive,inactive,inactive,inactive,inactive
COc1cc(OC)nc(O[C@H](C(=O)O)C(OC)(c2ccccc2)c2ccccc2)n1,inactive,inactive,inactive,inactive,inactive,inactive,inactive,inactive,inactive,–
CCCC(=O)OC/C=C(\C)CCC=C(C)C,inactive,inactive,inactive,inactive,inactive,inactive,inactive,inactive,inactive,–
COC(=O)c1ccccc1C(=O)O,inactive,inactive,inactive,inactive,inactive,inactive,inactive,inactive,inactive,–
CC1CCc2c(N3CCC(O)CC3)c(F)cc3c(=O)c(C(=O)O)cn1c23 (stereo not drawn),inactive,inactive,inactive,inactive,inactive,inactive,inactive,inactive,23.7 µM (active),inactive
CC1(C)[C@H]2CC[C@](C)(C2)[C@H]1O,inactive,inactive,inactive,inactive,inactive,inactive,inactive,inactive,inactive,inactive
NCc1ccc(S(N)(=O)=O)cc1,inactive,inactive,inactive,inactive,inactive,inactive,inactive,inactive,inactive,–
CC(N)CCCC(C)(C)O (stereo not drawn),inactive,inactive,inactive,inactive,inactive,inactive,inactive,inactive,inactive,–
CCO[Si](CC)(OCC)OCC,inactive,inactive,inactive,inactive,inactive,inactive,inactive,inactive,inactive,inactive
COC(=O)CCCCC(CCSS/C(CCO)=C(\C)N(C=O)Cc1cnc(C)nc1N)SC(C)=O (stereo not drawn),inactive,inactive,inactive,inactive,inactive,inactive,inactive,inactive,inactive,–
CC(C)NCC(O)c1ccc2ccccc2c1 (stereo not drawn),inactive,inactive,inactive,inactive,inactive,inactive,inactive,inactive,inactive,inactive
CN(C)CCN(C)CCO,inactive,inactive,inactive,inactive,inactive,inactive,inactive,inactive,inactive,inactive
CCCCCC(C)O (stereo not drawn),inactive,inactive,inactive,inactive,inactive,inactive,inactive,inactive,inactive,–
O=C[O][Al]([O]C=O)[O]C=O,inactive,inactive,inactive,inactive,inactive,63.3 µM (active),inactive,inactive,inactive,inactive
O=C(O)CNC(=O)CNC(=O)CNC(=O)CSC(=O)c1ccccc1,inactive,inactive,inactive,inactive,inactive,inactive,inactive,inactive,inactive,inactive
CC(C)OC(=O)CCC(=O)OC(C)C,inactive,inactive,inactive,inactive,inactive,inactive,inactive,inactive,inactive,–
C=CC(=O)OCC1CCCO1 (stereo not drawn),inactive,inactive,inactive,inactive,inactive,inactive,inactive,inactive,inactive,–
COS(=O)(=O)O,inactive,inactive,inactive,inactive,inactive,inactive,inactive,inactive,inactive,–
